PubChem BioAssay AID504766 (The Scripps Research Institute Molecular Screening Center, 2011)
Among all 340,000 compounds or so, about 3,400 (1%) were called active.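 Rule for the calls: active = inhibition above the mean over all tested compounds plus 3 SD (cut at about 4.2% in these data); inactive = the rest.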 What follows is part of a selection rich in actives, with near analogues and random picks from the rest.

molecular target: Nuclear receptor subfamily 0 group B member 1 (Homo sapiens) (UniProt P51843); experiment: DAX1 (NR0B1) inhibitors, primary screen, cell-based, HEK293, Gal4-DAX1, luciferase luminescence (AID 504766); conditions: HEK293 Gal4-DAX1 luciferase reporter, at 6.75 µM, hits give high values;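 note: 0% = DAX1-transfected cells with DMSO and 100% = empty-vector control cells with DMSO; inhibition shows as a rise in luminescence from relieved DAX1 repression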
Sequence (P51843 207-470 limits assumed): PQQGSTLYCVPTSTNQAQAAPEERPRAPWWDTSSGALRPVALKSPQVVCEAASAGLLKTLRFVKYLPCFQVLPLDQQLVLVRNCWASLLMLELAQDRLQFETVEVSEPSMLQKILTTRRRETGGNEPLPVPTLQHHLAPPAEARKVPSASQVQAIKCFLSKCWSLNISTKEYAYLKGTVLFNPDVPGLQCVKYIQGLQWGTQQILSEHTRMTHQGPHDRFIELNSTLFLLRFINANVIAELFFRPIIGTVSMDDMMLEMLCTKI

inhibition, inactive:
Cc1ccnc(SC2CC(=O)N(c3ccccc3)C2=O)n1 (centres undefined) 2.33%, Cc1ccc([C@H]2C[C@H](O)[C@@H](n3cc(COC(=O)c4ccccc4)nn3)CN2CC2CCCCC2)cc1 2.07%, COc1ccc(NC(=O)CN2C(=O)CSc3ccc(S(=O)(=O)N4CCC(C)CC4)cc32)cc1 -0.82%, COc1ccc(OC)c(C(=O)NC2CCCc3c2cnn3-c2cc(C)cc(C)c2)c1 (centres undefined) -1.87%, O=C(COC(=O)c1ccc(O)cc1O)c1ccc2c(c1)OCCO2 -0.46%, CC1=C(C(=O)N2CCOCC2)CC(CC(=O)NCCN2CCOCC2)C(=O)N1CCC1=CCCCC1 (centres undefined) 1.93%, Cc1ccc([C@H]2N[C@]3(CCCN(CC4CCCCC4)C3=O)[C@H]3C(=O)N(Cc4ccccc4)C(=O)[C@@H]23)cc1 -0.61%, Cc1ccc(S(=O)(=O)NN=C2CC(C)(C)CC(=O)C2(C)C)cc1 1.47%, COc1ccccc1C(=O)Nc1ccc(NC(=O)c2ccco2)c(C)c1 -0.21%, O=C(c1ccc(F)cc1)n1cc(C(=S)N2CCOCC2)c2ccccc21 1.01%, O=C(NN=Cc1ccc2c(c1)CCC2)c1ccccc1O 2.24%, CCCOC(=O)Cc1c(O)c2ccccc2[nH]c1=O -0.26%, Cn1c(SCC(=O)Nc2cccc(NC(=O)c3cccs3)c2)nnc1-c1ccncc1 -0.64%, Cc1ccccc1Nc1nc(N)nc(CSc2ccccc2)n1 3.71%, Cc1noc(C)c1NC(=O)N(C)C[C@@H]1Oc2cc(Br)ccc2S(=O)(=O)N([C@@H](C)CO)C[C@H]1C 0.32%, COc1ccc(Cn2c(=O)oc3ccccc32)cc1 0.51%, O=C(Nc1ccc2oc(-c3ccccc3F)nc2c1)c1ccco1 2.35%, Cc1cc(C)nc(NC(=O)c2cccc([N+](=O)[O-])c2)c1 0.73%, CC(Sc1ccc(S(=O)(=O)N2CCN(C)CC2)cn1)C(=O)NC1CCCC(C)C1C (centres undefined) 0.86%, CCOC(=O)c1cc2c(nc1NC(=S)Nc1ccccc1)CC(C)(CC)OC2 (centres undefined) 0.77%, O=C1CC[C@@H](C(=O)N2CSC[C@@H]2C(=O)Nc2ccc(C(F)(F)F)cc2)N1 0.12%, Cc1nn(C)c(C(=O)NNC(=S)NC2CCCCC2)c1Cl -0.26%, O=C1[C@H]2[C@@H](c3ccc(C(F)(F)F)cc3)N[C@]3(CCCN(Cc4ccc(Cl)cc4)C3=O)[C@H]2C(=O)N1Cc1ccccc1 -0.84%, C[C@H]1CN([C@@H](C)CO)C(=O)c2cc(-c3cccc(F)c3)cnc2O[C@@H]1CN(C)S(C)(=O)=O 3.06%, COc1ccc(NC2CCCN(C(=O)c3ccccc3-c3ncc[nH]3)C2)cc1 (centres undefined) -0.18%, O=C(Nc1cccc([N+](=O)[O-])c1)c1ccc2c(c1)OCO2 0.29%, CN(C)C(CNC(=O)c1cccc(S(=O)(=O)N2CCc3ccccc3C2)c1)c1ccccc1 (centres undefined) -0.17%, CCN(CC)C(=O)C(=O)Nc1cccc(Br)c1 1.59%, COc1ccc(NC(=O)c2cc(=O)[nH]c3ccccc23)cc1S(=O)(=O)N1CCOCC1 1.51%, Nc1cc(C(=O)N2CCN(c3ccccc3Cl)CC2)ccc1N1CC2CC(C1)c1cccc(=O)n1C2 (centres undefined) 2.59%, Cc1ccc(S(=O)(=O)N(CCc2ccccc2)c2ccc3c(c2)C2CC3CCN2C(=O)OCc2ccccc2)cc1 (centres undefined) -0.92%, O=C(NCCOc1ccccc1)N1[C@H]2CC[C@@H]1C=C(c1ccc(F)cc1OCc1ccccc1)C2 0.36%, O=C(NCCCn1ccnc1)c1ccccc1F 1.27%, COCCCn1c(C(=O)NC2CCCCC2)cc2c(=O)n3cccc(C)c3nc21 -1.22%, O=C(OCc1cn([C@H]2C[C@H](c3ccccc3)N(C(=O)c3cccs3)C[C@@H]2O)nn1)c1ccccc1 -0.83%, O=C(OCC(=O)N1CCCCCC1)c1cccc(Cl)c1Cl 3.82%, O=C(Nc1sc2c(c1C(=O)O)CCC2)c1ccccc1F 0.36%, CCn1c(CSCc2c(Cl)cccc2Cl)n[nH]c1=S -0.93%, CCOC(=O)c1c(NC(=S)SC)sc(C(=O)N2CCc3ccccc3C2)c1C 0.87%, Cc1cccc(C(=O)OCC(=O)Nc2sccc2C(N)=O)c1C 0.47%, Cc1cc(-c2nc(C)c(-c3nnc(SCC(=O)Nc4ccccc4)n3C)s2)no1 -0.43%, CCOC(=O)c1cnn2c(SC)ncnc12 0.53%

inhibition, active:
C[C@@H]1CN([C@H](C)CO)C(=O)CCCn2nncc2CO[C@@H]1CN(C)C(=O)OCc1ccccc1 4.4%, CCC(=O)NC(=Nc1nc2ccccc2s1)NC(=O)CC 6.2%, COc1c(N2CCN(C(=S)Nc3ccccc3F)C(C)C2)c(F)cc2c(=O)c(C(=O)O)cn(C3CC3)c12 (centres undefined) 4.24%, Nc1ccc(C(=O)Nc2ccccc2N)cc1 22.7%, Cc1ccc(/C=N/NC(=S)NC2CCCCC2)o1 4.44%, Cc1ccc(NC(=O)N2CCC(O)(c3cccnc3)CC2)cc1 4.28%, O=Cc1ccc(OCc2cn3ccccc3n2)cc1 7.12%, CCc1ccc(N(CC(=O)Nc2sc3c(c2C(=O)OC)CCCC3)S(C)(=O)=O)cc1 5.84%, N/C(=N\OS(=O)(=O)c1cccc([N+](=O)[O-])c1)c1ccncc1 4.92%, COc1ccc(NC(=S)NCCNC(C)=O)cc1 4.78%, COc1ccc(OC)c(/C=C/C(=O)c2ccc3c(c2)OCO3)c1 5.49%, CCCN(C(=O)CSc1nnnn1C)c1c(N)n(Cc2ccccc2)c(=O)[nH]c1=O 5.42%
